From PubChem BioAssay
The list is not random: actives were taken first. Their share in the collection is about 14%.
HCV inhibitor = inhibitors of hepatitis C virus infection | Huh7.5.1 HCVcc-Cre infection, luciferase reporter, 44 h | Potency, µM (series often up to 41.8 µM), inactives show at the highest dose activity change, negative = inhibition, usual class: inhibitors | AID 651820 | hit rate 3.4% among 340,000; note: potency is the fitted concentration of half-maximal effect
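Infectious HCVcc-Cre (~0.5 moi) was added to cells just after compound, with cells seeded 4 h earlier at 1,000 per well. Luciferase activity after 44 h culture reported infection; substrate was incubated 15 min at room temperature before reading.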
Marburg entry inh = blocks Marburg virus binding to or entry into cells; Marburg virus pseudotyped entry inhibition, cell reporter; Potency, µM (titrated, usually from 37.8 µM), for inactives: top-dose activity change, negative = inhibition, most hits filed as inhibitors; hit rate 1.8% among 300,000; AID 540276; calls by dose curve; tested in HEK293 cells; note: potency is the fitted concentration of half-maximal effect
Pf growth 96h = P. falciparum growth inhibition at 96 hours. hit rate 6.9% among 320,000. P. falciparum luciferase reporter growth, 96 h. Potency, µM (top dose mostly 28.7 µM), without a hit: top-dose activity change, negative = inhibition, usual class: inhibitors; note: potency is the fitted concentration of half-maximal effect
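Compounds incubated with erythrocytes infected by luciferase-expressing P. falciparum (2% hematocrit, 0.05% parasitemia final) for 96 hours, 37 C in 5% CO2. Growth inhibition scored as decreased luciferase luminescence.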
LASV entry inh = blocks Lassa virus binding to or entry into cells. Lassa virus pseudotype entry inhibition, cell reporter. Potency, µM (series often up to 37.9 µM), inactives show at the highest dose activity change, negative = inhibition, usual class: inhibitors. hit rate 1.2% among 300,000. AID 540256; calls by dose curve; tested in HEK293 cells; note: potency is the fitted concentration of half-maximal effect; nearly all actives have a fitted effect of over 50% in size
Pf growth 48h = inhibits P. falciparum growth in the first generation, 48 h; P. falciparum luciferase growth in erythrocytes, 48 h; Potency, µM (doses to about 28.7 µM), without a hit: top-dose activity change, negative = inhibition, actives largely listed as inhibitors; hit rate 5.9% among 310,000; AID 504832; note: potency is the fitted concentration of half-maximal effect
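Compounds are pin-transferred into medium, infected erythrocytes (2% hematocrit, 0.1% parasitemia final) are added, and plates sit one parasite generation at 37 C in 5% CO2. Detection reagent is then added and luminescence measured.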
HCMV antiviral = human cytomegalovirus inhibition | activity change, negative = inhibition, % at 57.5 µM | HFF cells, HCMV-luciferase reporter, 72 h; hits give low values | hit rate 4.5% among 410,000 | AID 1259415; in the data active = activity change below about -60%; inconclusive = no clear call, values can overlap the other calls; inactive = above about -39%
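Two compound doses tested in HFFs infected with HCMV-luciferase, MOI 1 PFU/cell, 72 h at 37C. Lysate luminescence read with OneGlo; data normalized against buffer-only and 10uM Salinomycin inhibitor controls.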
The depositor's hits bear a star; ? = inconclusive; . = no result shown; [ ] = another dose, or the depositor's remark. Unless noted, calls come from the whole dose curve; as a rule, active = well fitted inhibition curve with a large enough effect; inconclusive = small, poorly fitted or top-dose-only effect, or another doubt; inactive = no such curve, though single readings can be large or run the other way. % is set by controls: 0 for no effect and ±100 for the full control effect.

SMILES | HCV inhibitor | Marburg entry inh | Pf growth 96h | LASV entry inh | Pf growth 48h | HCMV antiviral
CCOc1ccc(N(CC(=O)O)S(=O)(=O)c2cccnc2)cc1 | 11% | . | 15µM* | . | . | 6
OCCN1CCN(CCC=C2c3ccccc3Sc3ccc(Cl)cc32)CC1 | . | . | 4.5µM* | . | ? | .
O=C(Nc1cccc(S(=O)(=O)N2CCCCC2)c1)[C@@H]1CCCN1S(=O)(=O)c1ccccc1C(F)(F)F | 14µM* | . | . | . | . | -23
COc1ccc(NC(=O)CN(C)S(=O)(=O)c2cccc3cccnc23)cc1 | -17% | . | -12% | . | . | -66*
Cc1ccc([N+](=O)[O-])cc1NC(=O)CCSc1ccc(Cl)cc1 | ? | ? | 9.3µM* | -4% | 18% | 14
O=C(CSc1nc2ccsc2c(=O)n1-c1ccc(Cl)cc1)NCc1ccc(Cl)cc1 | . | . | . | ? | . | 2
CC(C)C[C@@H](COc1ccccc1)N1CCN(CCc2ccccc2)CCC1=O | 8% | . | ? | . | -10% | 23
C=CCSc1nnc(-c2cc(C(C)(C)C)nn2Cc2ccc(F)cc2)n1C | -12% | ? | 9.3µM* | ? | 13µM* | 3
O=C(c1ccco1)N1CCN(c2cc(C(F)(F)F)nc3ncnn23)CC1 | 10% | -23% | 13µM* | 5% | 5% | 5
NS(=O)(=O)c1cc(Br)c2c(c1)S(=O)(=O)NCN2 | . | . | . | . | . | -28
Cc1ccc2oc(=O)c3cc(C(=O)N(Cc4ccccc4)C(C)C)sc3c2c1 | . | -1%[46.1 µM] | . | ? | . | -105*
CCCn1c(C)cc(/C=C(\C#N)C(=O)OCC(=O)N(CC)c2c(N)n(Cc3ccccc3)c(=O)[nH]c2=O)c1C | ? | ? | . | -9% | . | -11
Cc1ccc([N+](=O)[O-])cc1NC(=O)CN1CCCCC1 | -11% | ? | ? | 2% | 0% | 26
CC(=O)c1c(C)[nH]c(C(=O)OCC(=O)N2CCN(S(=O)(=O)c3ccc(C)cc3)CC2)c1C | ? | . | 13µM* | . | ? | 47
COc1ccccc1NC(=O)c1ccc(CN(c2cc(Cl)ccc2C)S(=O)(=O)c2ccccc2)cc1 | 17% | ? | ? | 5% | ? | -20
O=C(O)C1CCCCN1S(=O)(=O)c1ccc(Cl)s1 (stereo not drawn) | 3% | . | 9.3µM* | . | . | 14
CCN1c2ccccc2-c2nc3ccccc3n2C1c1cccs1 (stereo not drawn) | ? | ? | 3.7µM* | 6% | 8.3µM* | ?
CSc1ccc(CCNC(=O)c2ccc(CS(=O)(=O)c3ccc(Br)cc3)o2)cc1 | . | . | . | ? | . | -29
Cc1ccccc1NC(=O)C1CCN(c2cc(-c3ccccc3)nc3ncnn23)CC1 | 32% | ? | -19% | ? | 7.4µM* | ?
CC1C(=O)N2CCCc3cc(S(=O)(=O)NCCc4ccccc4)cc1c32 (stereo not drawn) | ? | . | 2.1µM* | . | -1% | ?
CCOC(=O)/C(O)=C(\C#N)c1nc2ccccc2[nH]1 | 9% | -8%[46.1 µM] | 0% | -2%[46.1 µM] | 15% | -64*
CC(=O)Nc1ccc(S(=O)(=O)N2CCCCC2c2cccnc2)cc1 (stereo not drawn) | 3% | 8% | -3%[5.75 µM] | -2% | -7% | -15
Cc1ccccc1-c1nc(CS(=O)(=O)CC(=O)NC2CCCCC2C)c(C)o1 (stereo not drawn) | ? | -2%[46.1 µM] | ? | -18%[46.1 µM] | 24% | -27
Cc1cc(NS(=O)(=O)c2ccc(N)cc2)nc(C)n1 | . | . | 2% | . | -1% | 2
Cc1cc(=O)oc(C)c1C(=O)NCCNC(=O)c1c(C)cc(=O)oc1C | 2% | ? | . | 2% | -1% | 77
SMILES | HCV inhibitor | Marburg entry inh | Pf growth 96h | LASV entry inh | Pf growth 48h | HCMV antiviral
CCCn1c(N2CCN(C)CC2)nc2c1c(=O)[nH]c(=O)n2C | 14% | -17% | -12% | 5% | 4% | -10
Cc1ccc2cc(CCNC(=O)C(=O)c3c[nH]c4ccccc34)c(=O)[nH]c2c1 | ? | ? | ? | ? | 9.3µM* | -2
COc1cc(OC)cc(-c2c(-c3cccs3)c3cc(-c4ccc(SC)cc4)ccc3n2C)c1 | 0% | . | 2.1µM* | . | -79% | -3
O=C1C2C3C=CC(C3=C(c3ccccc3)c3ccccc3)C2C(=O)N1CCO (stereo not drawn) | -16% | 2% | . | ? | ? | -7
CCOC(=O)C1=C(c2ccccc2)Nc2nc(C)nn2C1c1cccc(OC)c1OC (stereo not drawn) | 20% | -5% | 9.3µM* | 8% | 12µM* | -9
O=C(CCCN1C(=O)/C(=C/c2ccccc2Cl)SC1=S)NNC(=O)c1cccnc1 | -9% | . | ? | . | 9.3µM* | -36
CCOC(=O)N1CCN(C2=C(NS(=O)(=O)c3ccc(Br)cc3)C(=O)c3ccccc3C2=O)CC1 | . | . | . | . | . | -27
COc1ccc(NC(=O)CN2CCC(C)CC2)cc1 | -1% | 30% | . | 40%[14.3 µM] | 31% | 112
CCCCc1ccc(-c2nn[nH]n2)nc1 | . | . | . | . | . | 71
Cc1ccc(Nc2nc(N)c([N+](=O)[O-])c(N3CCCC(C)C3)n2)cc1C (stereo not drawn) | 34% | 2.2µM* | ? | -6% | ? | -62*
CCOC(=O)/C(=C/c1c[nH]c2ccccc12)NC(C)=O | 13% | 8% | 52% | 8% | 21% | 38
CC1CC(C)CN(CCCNC(=O)c2cn(C)c3ccc(S(=O)(=O)N4CCCC4)cc3c2=O)C1 (stereo not drawn) | -6% | -4% | 4% | -13% | 4% | 4
Cc1ccc(-n2c(-c3ccccc3)n[nH]c2=S)cc1 | 8% | 0% | -19% | 3% | 27% | 37
CCOC(=O)NC1CCc2cc(OC)c(OC)c(OC)c2-c2ccc(SC)c(=O)cc21 (stereo not drawn) | -16% | ? | . | ? | . | -72*
CN(C)c1ccc(S(=O)(=O)N2CCCCC2)cc1NC(=O)C1=COCCO1 | -7% | 12%[46.1 µM] | ? | -8%[46.1 µM] | -14% | 9
O=C(COc1ccc(F)cc1)Nc1cc(S(=O)(=O)N2CCCCC2)ccc1N1CCCCC1 | ? | ? | 7.4µM* | ? | 3.7µM* | -15
CC(=O)c1ccc(NC(=O)Nc2sc3nc4n(c(=O)c3c2C)CCC(C)CC4)cc1 (stereo not drawn) | . | -24%[46.1 µM] | . | . | . | 10
COC(=O)c1ccc2c(=O)n(Cc3ccc(C(=O)NC(C)C)cc3)c(=S)[nH]c2c1 | 7.9µM* | ? | 45% | ? | ? | -25
Cc1[nH]c2ccccc2c1C1=NNC(=Nc2ccc(F)cc2)SC1 | ? | . | 8.3µM* | . | ? | ?
CN1CCN(c2nc3c(c(=O)[nH]c(=O)n3C)n2CC(N)=O)CC1 | 16% | 28% | 13µM* | 8% | ? | -12
CC(C)Cn1c(=O)c2sccc2n2c(CCCC(=O)NCc3ccccc3Cl)nnc12 | . | . | . | 9%[46.1 µM] | . | 29
CN(C)CCC(=O)N1c2ccccc2Sc2ccc(C(F)(F)F)cc21 | ? | . | 0% | . | 29% | -5
O=C(CCC1N=C2c3ccccc3N=C(SCC(=O)Nc3ccc(F)cc3)N2C1=O)NCc1ccco1 (stereo not drawn) | . | . | . | -1%[46.1 µM] | . | 29
Cc1cc(OCc2cc(C(=O)NCCN3CCCCC3CO)no2)cc(C)c1Cl (stereo not drawn) | 8.9µM* | ? | ? | ? | 7% | -11
